According to PubChem BioAssay (NCI):
The panel holds about 83,000 compounds, 20% with a hit somewhere; the sample as a whole holds those more often.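 A percent growth of 40 corresponds to 60% growth inhibition; 0 means no net growth; -100 means all cells died. Active threshold: below 10.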 Active and inactive are the calls of the source.

Key:
Test in all cases: NCI-60 one-dose screen, 48 h (100 = growth as untreated, 0 = no growth, -100 = all killed)
HCT-15 colon = details: 10 µM unless noted
HT29 colon = details: 10 µM unless noted
SNB-75 CNS = details: 10 µM unless noted
SNB-19 CNS = details: 10 µM unless noted
U251 CNS = details: 10 µM unless noted
PC-3 prostate = details: 10 µM unless noted
SK-MEL-5 melanoma = details: 10 µM unless noted
UACC-62 melanoma = details: 10 µM unless noted
LOX IMVI melanoma = details: 10 µM unless noted
SK-MEL-28 melanoma = details: 10 µM unless noted
SK-MEL-2 melanoma = details: 10 µM unless noted
EKVX NSCLC = details: 10 µM unless noted
SN12C renal = details: 10 µM unless noted
UO-31 renal = details: 10 µM unless noted
TK-10 renal = details: 10 µM unless noted
ACHN renal = details: 10 µM unless noted
CAKI-1 renal = details: 10 µM unless noted
A498 renal = details: 10 µM
HL-60(TB) leukemia = details: 10 µM unless noted
CCRF-CEM leukemia = details: 10 µM unless noted

Measured: growth

C[C@]12CCc3sc(NCCc4ccccc4)nc3C1=CC[C@@H]1[C@@H]2CC[C@]2(C)C(=O)CC[C@@H]12
inactive: HCT-15 colon 22.5% | HT29 colon 34.3% | SNB-75 CNS 85.5% | SNB-19 CNS 80.2% | U251 CNS 60.1% | PC-3 prostate 38.8% | SK-MEL-5 melanoma 66% | UACC-62 melanoma 75.6% | LOX IMVI melanoma 70.2% | SK-MEL-28 melanoma 83.3% | SK-MEL-2 melanoma 92.1% | EKVX NSCLC 92.4% | SN12C renal 68.5% | UO-31 renal 50.4% | TK-10 renal 91.3% | ACHN renal 73.8% | CAKI-1 renal 73.5% | A498 renal 86.9%
active: HL-60(TB) leukemia 1.45% | CCRF-CEM leukemia 8.44%

C/C(CC(C)(C)N1CC1)=N\NC(=O)Nc1cccc2ccccc12
inactive: HCT-15 colon 60.8% | HT29 colon 38.6% | SNB-75 CNS 58.8% | SNB-19 CNS 63.5% | U251 CNS 57.3% | PC-3 prostate 64.4% | SK-MEL-5 melanoma 72.3% | UACC-62 melanoma 68.4% | LOX IMVI melanoma 46.1% | SK-MEL-28 melanoma 102% | SK-MEL-2 melanoma 72.9% | EKVX NSCLC 78.5% | SN12C renal 63.3% | UO-31 renal 57.9% | TK-10 renal 61.3% | ACHN renal 42.3% | CAKI-1 renal 28.9% | A498 renal 59.3% | HL-60(TB) leukemia 77.6% | CCRF-CEM leukemia 82.3%

COc1cccc(/C=C/[N+](=O)[O-])c1
inactive: SNB-75 CNS 68.1% | SNB-19 CNS 71.8% | U251 CNS 54.4% | PC-3 prostate 63.6% | SK-MEL-5 melanoma 80.6% | UACC-62 melanoma 92.6% | SK-MEL-28 melanoma 50.2% | SK-MEL-2 melanoma 97.4% | EKVX NSCLC 89.2% | SN12C renal 99.5% | UO-31 renal 45.8% | TK-10 renal 90.9% | ACHN renal 74.7% | CAKI-1 renal 96.8% | A498 renal 43.8% | HL-60(TB) leukemia 17.4% | CCRF-CEM leukemia 51.2%
active: HCT-15 colon -9.58% | HT29 colon -48.6% | LOX IMVI melanoma -80.6%

Fc1c[c-]c(-c2ccccn2)c(F)c1.[CH3-].[Pt+2].c1ccc([PH+](c2ccccc2)c2ccccn2)cc1
active: HCT-15 colon -36.7% | HT29 colon -13% | SNB-75 CNS -5.13% | U251 CNS 6.42% | SK-MEL-5 melanoma -75.3% | UACC-62 melanoma -30.5% | LOX IMVI melanoma -95.3% | SK-MEL-28 melanoma -21.9% | SK-MEL-2 melanoma -34.1% | EKVX NSCLC 4.9% | SN12C renal 3.34% | UO-31 renal -71.9% | TK-10 renal -1.18% | ACHN renal -80.4% | CAKI-1 renal -56.2% | A498 renal -21% | HL-60(TB) leukemia -6.41% | CCRF-CEM leukemia 9.35%
inactive: SNB-19 CNS 26% | PC-3 prostate 15.4%

COc1cc(/C=C/[N+](=O)[O-])cc(OC)c1
active: HCT-15 colon -44.5% | HT29 colon -25.6% | U251 CNS -50.9% | PC-3 prostate -25.4% | SK-MEL-5 melanoma 8.23% | UACC-62 melanoma 2.61% | LOX IMVI melanoma -93.9% | SK-MEL-28 melanoma -16.9% | UO-31 renal -82.3% | TK-10 renal -13.9% | ACHN renal -48.9% | A498 renal -4.1% | HL-60(TB) leukemia -20.3% | CCRF-CEM leukemia -7.03%
inactive: SNB-75 CNS 25.1% | SNB-19 CNS 24.6% | SK-MEL-2 melanoma 59.6% | EKVX NSCLC 59.4% | SN12C renal 44.7% | CAKI-1 renal 44.2%

Oc1c(CCl)cc(Cl)cc1CCl
inactive: HCT-15 colon 109% | HT29 colon 104% | SNB-75 CNS 95.8% | SNB-19 CNS 107% | U251 CNS 110% | PC-3 prostate 93.9% | SK-MEL-5 melanoma 104% | UACC-62 melanoma 116% | LOX IMVI melanoma 93.8% | SK-MEL-28 melanoma 126% | SK-MEL-2 melanoma 105% | EKVX NSCLC 104% | SN12C renal 122% | UO-31 renal 86.4% | TK-10 renal 106% | ACHN renal 106% | CAKI-1 renal 104% | A498 renal 119% | HL-60(TB) leukemia 103% | CCRF-CEM leukemia 108%

CCCCOc1ccc(C(N)Cc2ccccc2)cc1 (stereo not given)
inactive: HCT-15 colon 84.9% | HT29 colon 75.4% | SNB-75 CNS 71.2% | SNB-19 CNS 97% | U251 CNS 88.1% | PC-3 prostate 79.5% | SK-MEL-5 melanoma 92.8% | UACC-62 melanoma 105% | LOX IMVI melanoma 80% | SK-MEL-28 melanoma 105% | SK-MEL-2 melanoma 107% | EKVX NSCLC 91.8% | SN12C renal 95.4% | UO-31 renal 74.6% | TK-10 renal 98% | ACHN renal 90.5% | CAKI-1 renal 84.1% | A498 renal 65% | HL-60(TB) leukemia 84.7% | CCRF-CEM leukemia 98.5%

CCCC(=O)O[C@@H]1C[C@H]2C[C@@H](O[C@@H]3O[C@@H](C)[C@@H](O)[C@@H](O)[C@H]3OC)C[C@@H](C[C@@H](C)/C=C/C=C\C[C@@H]3O[C@@H](C[C@@H]3C)[C@@H](O)C[C@H]3C[C@@]1(O)C(=O)O3)O2
inactive: HCT-15 colon 54.3% | HT29 colon 60% | SNB-75 CNS 55.4% | SNB-19 CNS 52.4% | U251 CNS 35.6% | PC-3 prostate 33% | SK-MEL-5 melanoma 19.5% | UACC-62 melanoma 62.5% | LOX IMVI melanoma 62.5% | SK-MEL-28 melanoma 71.5% | SK-MEL-2 melanoma 57.8% | EKVX NSCLC 22.6% | SN12C renal 58.7% | UO-31 renal 34.2% | TK-10 renal 29% | ACHN renal 62% | CAKI-1 renal 60.9% | A498 renal 79.9% | HL-60(TB) leukemia 29.9% | CCRF-CEM leukemia 50.9%

Cc1ccccc1NC(=NCCCN1CC1)Nc1ccccc1C
inactive: HCT-15 colon 96% | HT29 colon 75.5% | SNB-75 CNS 100% | SNB-19 CNS 96.8% | U251 CNS 91.5% | PC-3 prostate 74.4% | SK-MEL-5 melanoma 98% | UACC-62 melanoma 105% | LOX IMVI melanoma 75.3% | SK-MEL-28 melanoma 111% | SK-MEL-2 melanoma 114% | EKVX NSCLC 96.8% | SN12C renal 92.1% | UO-31 renal 73.3% | TK-10 renal 99.7% | ACHN renal 90.1% | CAKI-1 renal 77.5% | A498 renal 91.7% | HL-60(TB) leukemia 95.9% | CCRF-CEM leukemia 89.7%

NC(=Nc1ccccc1)N[N+](=O)[O-]
inactive: HCT-15 colon 105% | HT29 colon 100% | SNB-75 CNS 87.5% | SNB-19 CNS 96.9% | U251 CNS 111% | PC-3 prostate 94.2% | SK-MEL-5 melanoma 103% | UACC-62 melanoma 94% | LOX IMVI melanoma 103% | SK-MEL-28 melanoma 105% | SK-MEL-2 melanoma 127% | EKVX NSCLC 94% | SN12C renal 102% | UO-31 renal 92% | TK-10 renal 103% | ACHN renal 114% | CAKI-1 renal 97.6% | A498 renal 110% | HL-60(TB) leukemia 38.7% | CCRF-CEM leukemia 52.1%

COc1cccc2c1c(C(=O)C(=O)Nc1ccn[nH]1)cn2Cc1ccc(F)cc1
inactive: HCT-15 colon 106% | HT29 colon 105% | SNB-75 CNS 90.1% | SNB-19 CNS 107% | U251 CNS 103% | PC-3 prostate 98.3% | SK-MEL-5 melanoma 106% | UACC-62 melanoma 92.1% | LOX IMVI melanoma 103% | SK-MEL-28 melanoma 110% | SK-MEL-2 melanoma 93.8% | EKVX NSCLC 119% | SN12C renal 100% | UO-31 renal 89% | TK-10 renal 51.7% | ACHN renal 101% | CAKI-1 renal 46.7% | HL-60(TB) leukemia 115% | CCRF-CEM leukemia 93.2%
active: A498 renal -72.9%

O=C(CCl)c1ccc([N+](=O)[O-])o1
active: HCT-15 colon -86.6% | HT29 colon -14.3% | U251 CNS 7.98% | PC-3 prostate -23.8% | LOX IMVI melanoma -81.8% | SK-MEL-28 melanoma -64.6% | SK-MEL-2 melanoma -7.05% | SN12C renal -38.1% | UO-31 renal -8.81% | TK-10 renal -39.4% | ACHN renal -40.6% | CAKI-1 renal -95.1% | HL-60(TB) leukemia -68.9% | CCRF-CEM leukemia -74.9%
inactive: SNB-75 CNS 51.3% | SNB-19 CNS 75.4% | SK-MEL-5 melanoma 62.8% | UACC-62 melanoma 33% | EKVX NSCLC 96.2% | A498 renal 101%

C[Se]C(=O)c1ccccc1OC(C)=O
active: SNB-75 CNS -42.4%
inactive: HCT-15 colon 81% | HT29 colon 11.1% | SNB-19 CNS 46.6% | U251 CNS 46% | PC-3 prostate 70% | SK-MEL-5 melanoma 79.3% | UACC-62 melanoma 58.2% | LOX IMVI melanoma 45.3% | SK-MEL-28 melanoma 46.1% | SK-MEL-2 melanoma 75.4% | EKVX NSCLC 33.2% | SN12C renal 69% | UO-31 renal 33% | TK-10 renal 27.5% | ACHN renal 85.9% | CAKI-1 renal 64.4% | A498 renal 66.5% | HL-60(TB) leukemia 32.8% | CCRF-CEM leukemia 63.3%

C=C1C[C@](OC)([C@H](O)C(=O)N[C@@H](OC)[C@@H]2C[C@@H](O)C(C)(C)[C@@H](C[C@@H](COC)OC)O2)O[C@H](C)[C@@H]1C
active: HCT-15 colon -51.3% | HT29 colon -68.7% | SNB-75 CNS -100% | SNB-19 CNS -10.7% | U251 CNS -61.9% | PC-3 prostate -25.5% | SK-MEL-5 melanoma -100% | UACC-62 melanoma -92.5% | LOX IMVI melanoma -81.8% | SK-MEL-28 melanoma -100% | SK-MEL-2 melanoma -64.8% | EKVX NSCLC -33.9% | SN12C renal -29.9% | UO-31 renal -61.7% | TK-10 renal -36% | ACHN renal -84.6% | CAKI-1 renal -39.7% | A498 renal -87.1% | HL-60(TB) leukemia -52% | CCRF-CEM leukemia -24.3%

CC[C@H](C)[C@H](NC(=O)[C@H]1CCCCN1C)C(=O)N(C)[C@H](C[C@@H](OC(C)=O)c1nc(C(=O)N[C@@H](Cc2ccccc2)C[C@H](C)C(=O)OC)cs1)C(C)C
active: HCT-15 colon 5.1% | HT29 colon -3.46% | SK-MEL-5 melanoma -69.5% | LOX IMVI melanoma 8.61% | A498 renal 7.53% | HL-60(TB) leukemia -38.6% | CCRF-CEM leukemia 4.02%
inactive: SNB-75 CNS 31.8% | SNB-19 CNS 31.4% | U251 CNS 11.8% | PC-3 prostate 23.7% | UACC-62 melanoma 43.6% | SK-MEL-28 melanoma 53.6% | SK-MEL-2 melanoma 42.8% | EKVX NSCLC 36.7% | SN12C renal 37.2% | UO-31 renal 40.3% | TK-10 renal 18.1% | ACHN renal 13.6% | CAKI-1 renal 32.2%
